In the supplement of paper PMC10849652:
About 7,900 targets were measured; listed, in parts, are those with a hit and a random draw of the rest. About 0.6% of all pairs of compound and target were hits.

compound: Cn1cc(-c2ccc3c(c2)CCN3C(=O)Cc2cccc(C(F)(F)F)c2)c2c(N)ncnc21; assay: log2 fold change, soluble protein after heating vs DMSO (PISA); higher = thermal stabilisation; K562 cells, 10 uM, 30 min; active = over 0.2 and 3.5 SD of the protein, either way, in both replicates (recomputed)
Procedure, shortened: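 Soluble protein was defined as the supernatant after 21,000xg for 90 min. It came from K562 cells at 2×10^6 cells/mL given 10 μM compound for 30 min, heated in aliquots for 3 min across 48°C-58°C, pooled, and extracted in PBS with 0.5% NP-40 at 4°C, and was quantified by TMTpro 16plex LC-MS/MS with equalised channel sums. Thermal stability against control samples, from duplicates, is reported as log2 fold change.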

Sequence of UniProt P56385 (P56385 whole entry, looked up): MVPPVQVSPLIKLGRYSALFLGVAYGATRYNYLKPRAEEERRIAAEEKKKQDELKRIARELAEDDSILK
Sequence of UniProt Q92560 (Q92560 whole entry, looked up): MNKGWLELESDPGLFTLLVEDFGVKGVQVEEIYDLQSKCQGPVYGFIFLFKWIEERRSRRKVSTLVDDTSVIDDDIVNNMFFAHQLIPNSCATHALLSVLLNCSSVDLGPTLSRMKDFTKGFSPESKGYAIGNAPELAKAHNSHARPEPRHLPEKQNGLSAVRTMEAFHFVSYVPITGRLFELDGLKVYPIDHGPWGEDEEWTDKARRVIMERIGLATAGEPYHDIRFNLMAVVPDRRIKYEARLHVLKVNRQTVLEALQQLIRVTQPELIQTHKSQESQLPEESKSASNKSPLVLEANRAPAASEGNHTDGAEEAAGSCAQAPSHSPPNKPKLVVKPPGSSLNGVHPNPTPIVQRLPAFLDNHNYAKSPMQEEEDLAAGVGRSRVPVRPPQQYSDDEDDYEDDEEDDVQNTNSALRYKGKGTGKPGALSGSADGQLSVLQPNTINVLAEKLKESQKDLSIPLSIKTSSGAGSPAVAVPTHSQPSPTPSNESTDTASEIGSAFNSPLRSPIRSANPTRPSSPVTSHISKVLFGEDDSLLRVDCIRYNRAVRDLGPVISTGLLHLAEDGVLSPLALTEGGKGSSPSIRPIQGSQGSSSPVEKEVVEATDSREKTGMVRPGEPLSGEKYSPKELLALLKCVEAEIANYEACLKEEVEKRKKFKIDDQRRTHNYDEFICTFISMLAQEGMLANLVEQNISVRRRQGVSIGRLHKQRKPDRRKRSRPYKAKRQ
Sequence of UniProt Q9Y3D8 (Q9Y3D8 whole entry, looked up): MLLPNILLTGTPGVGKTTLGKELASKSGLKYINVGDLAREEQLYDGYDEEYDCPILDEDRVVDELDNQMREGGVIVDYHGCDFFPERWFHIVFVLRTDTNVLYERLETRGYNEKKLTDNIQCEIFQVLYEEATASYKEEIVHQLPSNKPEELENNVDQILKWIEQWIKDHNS
Sequence of UniProt Q9NP58 (Q9NP58 whole entry, looked up): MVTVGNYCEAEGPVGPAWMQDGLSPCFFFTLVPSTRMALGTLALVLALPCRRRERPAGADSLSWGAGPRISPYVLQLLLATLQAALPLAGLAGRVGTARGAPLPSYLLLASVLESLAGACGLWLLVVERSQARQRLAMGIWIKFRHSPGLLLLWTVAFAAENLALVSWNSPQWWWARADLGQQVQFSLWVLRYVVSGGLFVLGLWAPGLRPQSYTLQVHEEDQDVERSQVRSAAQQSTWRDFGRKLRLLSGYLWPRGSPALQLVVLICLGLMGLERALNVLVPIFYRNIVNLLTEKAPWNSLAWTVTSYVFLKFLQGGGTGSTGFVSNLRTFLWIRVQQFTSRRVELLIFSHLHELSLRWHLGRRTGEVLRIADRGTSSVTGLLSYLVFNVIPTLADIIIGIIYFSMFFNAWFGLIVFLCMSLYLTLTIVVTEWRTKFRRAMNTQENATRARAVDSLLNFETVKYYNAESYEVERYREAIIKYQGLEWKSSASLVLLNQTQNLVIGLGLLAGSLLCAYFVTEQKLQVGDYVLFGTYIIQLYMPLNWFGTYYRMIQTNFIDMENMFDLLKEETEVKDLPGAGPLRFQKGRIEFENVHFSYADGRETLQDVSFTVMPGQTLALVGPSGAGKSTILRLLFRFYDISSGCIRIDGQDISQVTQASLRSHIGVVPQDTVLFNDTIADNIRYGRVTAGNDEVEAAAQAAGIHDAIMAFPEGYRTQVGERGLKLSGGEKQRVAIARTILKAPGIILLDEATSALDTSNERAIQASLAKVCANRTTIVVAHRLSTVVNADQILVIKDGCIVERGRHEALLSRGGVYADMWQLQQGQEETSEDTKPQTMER
Sequence of UniProt P53680 (P53680 whole entry, looked up): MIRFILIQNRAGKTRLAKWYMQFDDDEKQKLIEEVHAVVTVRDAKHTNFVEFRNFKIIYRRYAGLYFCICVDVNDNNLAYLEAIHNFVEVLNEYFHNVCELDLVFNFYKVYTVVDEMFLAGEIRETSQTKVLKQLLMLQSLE
Sequence of UniProt Q9H8Y5 (Q9H8Y5 whole entry, looked up): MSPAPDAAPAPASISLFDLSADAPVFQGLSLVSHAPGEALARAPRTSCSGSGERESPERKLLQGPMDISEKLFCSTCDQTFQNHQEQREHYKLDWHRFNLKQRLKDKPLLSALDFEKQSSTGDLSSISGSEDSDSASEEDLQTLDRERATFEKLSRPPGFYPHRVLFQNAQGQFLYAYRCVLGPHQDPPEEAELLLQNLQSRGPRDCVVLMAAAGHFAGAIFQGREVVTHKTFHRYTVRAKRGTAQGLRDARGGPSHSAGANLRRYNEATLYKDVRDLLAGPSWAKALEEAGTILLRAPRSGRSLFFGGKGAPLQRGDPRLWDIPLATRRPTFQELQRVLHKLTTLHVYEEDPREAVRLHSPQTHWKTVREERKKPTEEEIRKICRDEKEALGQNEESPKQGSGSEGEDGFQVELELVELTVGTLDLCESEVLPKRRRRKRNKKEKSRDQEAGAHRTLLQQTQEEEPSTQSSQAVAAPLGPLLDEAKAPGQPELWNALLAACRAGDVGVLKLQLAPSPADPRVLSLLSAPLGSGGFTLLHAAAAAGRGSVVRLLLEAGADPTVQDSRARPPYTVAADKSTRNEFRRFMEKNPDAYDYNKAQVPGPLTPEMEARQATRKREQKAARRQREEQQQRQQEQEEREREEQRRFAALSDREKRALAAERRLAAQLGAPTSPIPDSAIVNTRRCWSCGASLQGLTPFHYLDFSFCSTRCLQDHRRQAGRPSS
Sequence of UniProt Q99798 (Q99798 whole entry, looked up): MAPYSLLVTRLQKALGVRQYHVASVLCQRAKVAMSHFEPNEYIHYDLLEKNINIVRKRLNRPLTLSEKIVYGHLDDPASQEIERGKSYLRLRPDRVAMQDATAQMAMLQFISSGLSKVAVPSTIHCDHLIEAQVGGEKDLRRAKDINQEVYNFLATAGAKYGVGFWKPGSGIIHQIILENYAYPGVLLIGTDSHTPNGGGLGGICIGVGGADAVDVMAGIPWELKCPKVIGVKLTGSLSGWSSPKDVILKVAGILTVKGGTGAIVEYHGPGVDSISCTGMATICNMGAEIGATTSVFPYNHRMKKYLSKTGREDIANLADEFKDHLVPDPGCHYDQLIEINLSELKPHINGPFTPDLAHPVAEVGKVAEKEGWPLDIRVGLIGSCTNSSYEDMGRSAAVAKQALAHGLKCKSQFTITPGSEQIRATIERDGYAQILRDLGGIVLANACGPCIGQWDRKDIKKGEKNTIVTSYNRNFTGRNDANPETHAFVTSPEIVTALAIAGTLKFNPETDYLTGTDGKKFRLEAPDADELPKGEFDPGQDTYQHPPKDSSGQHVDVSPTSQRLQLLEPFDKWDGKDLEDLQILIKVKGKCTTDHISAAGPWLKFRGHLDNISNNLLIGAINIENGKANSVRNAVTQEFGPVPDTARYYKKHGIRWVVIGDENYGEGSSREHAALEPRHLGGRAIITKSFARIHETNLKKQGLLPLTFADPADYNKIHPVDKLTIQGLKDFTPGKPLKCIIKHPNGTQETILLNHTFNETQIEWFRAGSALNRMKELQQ
Sequence of UniProt Q9UKV5 (Q9UKV5 whole entry, looked up): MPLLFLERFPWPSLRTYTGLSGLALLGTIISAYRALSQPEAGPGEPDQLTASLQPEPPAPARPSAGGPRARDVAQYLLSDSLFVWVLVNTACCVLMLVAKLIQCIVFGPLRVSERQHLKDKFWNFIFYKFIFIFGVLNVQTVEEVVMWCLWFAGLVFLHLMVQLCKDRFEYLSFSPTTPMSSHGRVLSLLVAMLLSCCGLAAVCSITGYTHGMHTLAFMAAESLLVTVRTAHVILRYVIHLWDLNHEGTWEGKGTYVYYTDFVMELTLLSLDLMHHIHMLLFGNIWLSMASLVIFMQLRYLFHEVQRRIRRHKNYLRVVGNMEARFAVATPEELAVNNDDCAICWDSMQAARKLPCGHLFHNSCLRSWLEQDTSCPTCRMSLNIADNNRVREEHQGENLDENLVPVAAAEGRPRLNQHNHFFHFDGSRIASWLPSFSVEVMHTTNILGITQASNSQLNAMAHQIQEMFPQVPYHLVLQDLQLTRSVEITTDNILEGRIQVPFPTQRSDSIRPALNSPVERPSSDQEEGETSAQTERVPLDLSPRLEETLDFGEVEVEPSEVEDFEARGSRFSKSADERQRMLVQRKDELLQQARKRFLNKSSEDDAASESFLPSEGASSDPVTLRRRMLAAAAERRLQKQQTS
Sequence of UniProt Q9UBL3 (Q9UBL3 whole entry, looked up): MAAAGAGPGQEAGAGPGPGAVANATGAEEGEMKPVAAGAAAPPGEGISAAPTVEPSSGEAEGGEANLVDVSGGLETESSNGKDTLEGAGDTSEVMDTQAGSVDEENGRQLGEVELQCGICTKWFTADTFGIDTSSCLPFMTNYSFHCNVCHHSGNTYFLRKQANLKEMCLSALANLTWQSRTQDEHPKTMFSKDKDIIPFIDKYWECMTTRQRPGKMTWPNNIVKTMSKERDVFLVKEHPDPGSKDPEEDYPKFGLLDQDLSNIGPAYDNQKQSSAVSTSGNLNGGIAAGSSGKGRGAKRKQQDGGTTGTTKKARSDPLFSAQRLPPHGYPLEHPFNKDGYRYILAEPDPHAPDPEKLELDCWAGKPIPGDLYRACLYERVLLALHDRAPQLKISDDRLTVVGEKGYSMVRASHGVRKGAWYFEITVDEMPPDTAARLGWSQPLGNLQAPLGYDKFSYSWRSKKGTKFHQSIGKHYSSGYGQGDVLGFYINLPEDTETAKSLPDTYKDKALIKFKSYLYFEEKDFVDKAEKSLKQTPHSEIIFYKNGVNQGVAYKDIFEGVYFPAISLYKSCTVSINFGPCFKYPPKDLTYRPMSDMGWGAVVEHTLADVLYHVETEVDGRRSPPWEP
Sequence of UniProt Q9UHQ4 (Q9UHQ4 whole entry, looked up): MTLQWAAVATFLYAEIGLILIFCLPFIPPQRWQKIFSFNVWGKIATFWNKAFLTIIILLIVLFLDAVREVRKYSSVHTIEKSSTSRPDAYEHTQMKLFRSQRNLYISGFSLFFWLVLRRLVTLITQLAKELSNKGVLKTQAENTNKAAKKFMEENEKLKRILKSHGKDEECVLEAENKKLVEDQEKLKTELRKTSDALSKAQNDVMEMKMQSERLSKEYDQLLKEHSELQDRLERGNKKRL

log2 fold change, inactive:
BZW2 (UniProt Q9Y6E2) 0.034
ALDH6A1 (UniProt Q02252) -0.019
ATAD3B (UniProt Q5T9A4) -0.103
ASNS (UniProt P08243) 0.034
ALG11 (UniProt Q2TAA5) -0.072
AGPAT5 (UniProt Q9NUQ2) 0.09
ALDH9A1 isoform 3 (UniProt P49189) 0.041
ARL2BP (UniProt Q9Y2Y0) 0.125
ASH2L (UniProt Q9UBL3) -0.07
ACO2 (UniProt Q99798) 0.043
APOB (UniProt P04114) 0.071
AMFR (UniProt Q9UKV5) 0.029
AKT2 (UniProt P31751) 0.019
BCAP29 isoform 2 (UniProt Q9UHQ4) 0
ADD3 (UniProt Q9UEY8) 0.028
ATP6V0A1 isoform 3 (UniProt Q93050) -0.097
BCCIP isoform 2 (UniProt Q9P287) -0.064
BRD4 (UniProt O60885) 0.011
ATL2 (UniProt Q8NHH9) 0.083
BRIX1 (UniProt Q8TDN6) -0.494
ACBD6 (UniProt Q9BR61) -0.053
ABCB6 (UniProt Q9NP58) 0
ATG4B isoform 2 (UniProt Q9Y4P1) 0.022
ALDH18A1 (UniProt P54886) -0.202
AGPAT3 isoform 3 (UniProt Q9NRZ7) 0.033
ANKZF1 (UniProt Q9H8Y5) -0.005
AK6 (UniProt Q9Y3D8) 0
AP2S1 (UniProt P53680) -0.057
ACADVL isoform 3 (UniProt P49748) 0.022
ATP5ME (UniProt P56385) 0.001
B4GALT1 (UniProt P15291) -0.005
ALKBH5 (UniProt Q6P6C2) -0.042
ATP12A isoform 2 (UniProt P54707) 0.066
ABHD16A (UniProt O95870) 0.087
BAP1 (UniProt Q92560) -0.086
ARMC8 (UniProt Q8IUR7) -0.019
